# Experimental data reported in PubChem BioAssay (NCI).
# The panel holds about 79,000 compounds, 15% with a hit somewhere; the sample as a whole holds those more often. Unmarked numbers belong to inactive results. Activity calls are given as the source filed them. No stated cut-off is given here; in the data, active means growth inhibition above about 70%; inactive means the rest.
# How the values were obtained:
# [1] = NCI Yeast Anticancer Drug Screen. Data for the rad52 strain (AID 147);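 further: 0% = growth of vehicle-treated control cultures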; details: S. cerevisiae rad52 mutant growth inhibition, active compounds read high
# How it was run: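 Measured: yeast growth inhibition. System: strain with a defined DNA damage repair alteration. Reference: vehicle-treated control cultures.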
# [2] = NCI Yeast Anticancer Drug Screen. Data for the wt1 strain (AID 149);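 further: 0% = growth of vehicle-treated wt1 cultures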; details: S. cerevisiae wt1 strain (SPY 50644) growth inhibition, active compounds read high
# How it was run: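 Each compound is tested on wt1 yeast and the loss of growth versus vehicle gives the inhibition value.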
# [3] = NCI Yeast Anticancer Drug Screen. Data for the rad50EPP+ strain (AID 151);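 further: 0% = growth of vehicle-treated control cultures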; details: S. cerevisiae rad50 mutant strain, active compounds read high
# How it was run: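 One strain with a rad50 alteration (rad50EPP+) was compound-treated, its growth then compared to that of vehicle controls.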
# [4] = NCI Yeast Anticancer Drug Screen. Data for the rad50 strain (AID 155);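 further: 0% = growth of vehicle-only cultures of the same strain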; details: S. cerevisiae rad50 strain growth inhibition, active compounds read high
# How it was run: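 Vehicle-treated cultures provide the reference for the growth inhibition reported for compound-exposed, repair-deficient yeast.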
# [5] = NCI Yeast Anticancer Drug Screen. Data for the mec2-1 strain (AID 157); details: S. cerevisiae mec2-1 strain, active compounds read high
# How it was run: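 Test agents were screened against the mec2-1 yeast strain, with defined DNA repair or cell cycle alteration. Growth was scored as inhibition against vehicle-only controls.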
# [6] = NCI Yeast Anticancer Drug Screen. Data for the rad14 strain (AID 159);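 further: 0% = growth of vehicle-treated control cultures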; details: S. cerevisiae rad14 strain growth inhibition, active compounds read high
# How it was run: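 Inhibition of growth is reported for a repair-deficient yeast mutant following compound treatment, calculated relative to cultures that received vehicle.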
# [7] = NCI Yeast Anticancer Drug Screen. Data for the sgs1 mgt1 strain (AID 161);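 further: 0% = growth of cultures given vehicle only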; details: S. cerevisiae sgs1 mgt1 strain, active compounds read high
# How it was run: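 Mutant yeast exposed to compound; growth scored against vehicle-only wells.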
# [8] = NCI Yeast Anticancer Drug Screen. Data for the CLN2oe strain (AID 163);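 further: 0% = growth of vehicle-only control cultures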; details: S. cerevisiae CLN2oe strain, active compounds read high
# How it was run: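 Here, growth inhibition in a cell-cycle-altered yeast strain after compound exposure was quantified against vehicle control growth.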
# [9] = NCI Yeast Anticancer Drug Screen. Data for the cln2 rad14 strain (AID 165);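 further: 0% = growth equal to vehicle treated cultures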; details: S. cerevisiae cln2 rad14 strain, active compounds read high
# How it was run: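 Growth of compound-exposed yeast (cln2 rad14 genotype) measured and expressed as inhibition relative to vehicle.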
# [10] = NCI Yeast Anticancer Drug Screen. Data for the bub3 strain (AID 167); details: S. cerevisiae bub3 mutant strain, active compounds read high
# How it was run: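 Mutant yeast screening strain plus compound; vehicle-treated cultures serve as the 0% inhibition reference.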
# [11] = NCI Yeast Anticancer Drug Screen. Data for the wt2 strain (AID 169); details: S. cerevisiae wt2 strain growth inhibition, active compounds read high
# How it was run: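 Genetically defined yeast strains from a DNA-repair/cell-cycle panel were used. Compound-exposed yeast growth was measured, and the inhibition was calculated relative to vehicle treatment.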
# [12] = NCI Yeast Anticancer Drug Screen. Data for the mlh1 strain (AID 171);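 further: 0% = growth of vehicle-treated control cultures of the same strain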; details: S. cerevisiae mlh1 strain growth inhibition, active compounds read high
# How it was run: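 Here the genetically defined yeast mutant is grown with each compound, and the extent to which its growth falls below that of vehicle-exposed cells is reported.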
# [13] = NCI Yeast Anticancer Drug Screen. Data for the sgs1 strain (AID 173);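 further: 0% = growth of vehicle-only control cultures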; details: S. cerevisiae sgs1 mutant, active compounds read high
# How it was run: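 Relative growth inhibition, referenced to vehicle, was determined in a yeast strain with a defined alteration affecting DNA damage repair or cell cycle control after compound exposure.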
# [14] = NCI Yeast Anticancer Drug Screen. Data for the mlh1 rad18 strain (AID 175); details: S. cerevisiae mlh1 rad18 strain growth inhibition, active compounds read high
# How it was run: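 In this whole-cell yeast screen, a strain with altered DNA damage repair is challenged with compound, and its growth is measured against matched vehicle-treated controls.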
# [15] = NCI Yeast Anticancer Drug Screen. Data for the rad18 strain (AID 177); details: S. cerevisiae rad18 mutant growth inhibition, active compounds read high
# How it was run: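 Screen uses a yeast strain with a defined lesion in DNA damage repair; compound effect is read as loss of growth compared to untreated vehicle cultures.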
# [16] = at 5.0 µM (retest, dose inferred, filed as 0.5)
# [17] = at 50.0 µM (retest, dose inferred, filed as 5.0)
structure (smiles),measurement,setting,value
CCCCC(=O)c1c(O)nc2sccn2c1=O,growth inhibition,[1]; at 1.2 µM,8%
same,growth inhibition,[1]; at 3.7 µM,18%
same,growth inhibition,[1]; at 11.0 µM,64%
same,growth inhibition,[1]; at 33.0 µM,96% (active)
same,growth inhibition,[1]; at 100.0 µM,98% (active)
same,growth inhibition,[2]; at 1.2 µM,25%
same,growth inhibition,[2]; at 3.7 µM,29%
same,growth inhibition,[2]; at 11.0 µM,52%
same,growth inhibition,[2]; at 33.0 µM,94% (active)
same,growth inhibition,[2]; at 100.0 µM,98% (active)
same,growth inhibition,[3]; at 1.2 µM,2%
same,growth inhibition,[3]; at 3.7 µM,7%
same,growth inhibition,[3]; at 11.0 µM,58%
same,growth inhibition,[3]; at 33.0 µM,94% (active)
same,growth inhibition,[3]; at 100.0 µM,95% (active)
same,growth inhibition,[4]; at 1.2 µM,14%
same,growth inhibition,[4]; at 3.7 µM,31%
same,growth inhibition,[4]; [16],30%
same,growth inhibition,[4]; at 11.0 µM,82% (active)
same,growth inhibition,[4]; at 33.0 µM,97% (active)
same,growth inhibition,[4]; [17],85% (active)
same,growth inhibition,[4]; at 50.0 µM,85.4% (active)
same,growth inhibition,[4]; at 100.0 µM,98% (active)
same,growth inhibition,[5]; at 1.2 µM,22%
same,growth inhibition,[5]; at 3.7 µM,17%
same,growth inhibition,[5]; [16],10%
same,growth inhibition,[5]; at 11.0 µM,82% (active)
same,growth inhibition,[5]; at 33.0 µM,97% (active)
same,growth inhibition,[5]; [17],88% (active)
same,growth inhibition,[5]; at 50.0 µM,85.3% (active)
same,growth inhibition,[5]; at 100.0 µM,98% (active)
same,growth inhibition,[6]; at 1.2 µM,22%
same,growth inhibition,[6]; at 3.7 µM,68%
same,growth inhibition,[6]; at 11.0 µM,98% (active)
same,growth inhibition,[6]; at 33.0 µM,98% (active)
same,growth inhibition,[6]; at 100.0 µM,98% (active)
same,growth inhibition,[7]; [16],5%
same,growth inhibition,[7]; [17],28%
same,growth inhibition,[7]; at 50.0 µM,89.2% (active)
same,growth inhibition,[8]; at 1.2 µM,9%
same,growth inhibition,[8]; at 3.7 µM,5%
same,growth inhibition,[8]; at 11.0 µM,26%
same,growth inhibition,[8]; at 33.0 µM,78% (active)
same,growth inhibition,[8]; at 100.0 µM,89% (active)
same,growth inhibition,[9]; [16],22%
same,growth inhibition,[9]; [17],37%
same,growth inhibition,[9]; at 50.0 µM,53%
same,growth inhibition,[10]; at 1.2 µM,6%
same,growth inhibition,[10]; at 3.7 µM,11%
same,growth inhibition,[10]; [16],47%
same,growth inhibition,[10]; at 11.0 µM,62%
same,growth inhibition,[10]; at 33.0 µM,94% (active)
same,growth inhibition,[10]; [17],92% (active)
same,growth inhibition,[10]; at 50.0 µM,87.2% (active)
same,growth inhibition,[10]; at 100.0 µM,96% (active)
same,growth inhibition,[11]; at 1.2 µM,7%
same,growth inhibition,[11]; at 3.7 µM,19%
same,growth inhibition,[11]; at 11.0 µM,86% (active)
same,growth inhibition,[11]; at 33.0 µM,98% (active)
same,growth inhibition,[11]; at 100.0 µM,99% (active)
same,growth inhibition,[12]; at 1.2 µM,27%
same,growth inhibition,[12]; at 3.7 µM,74% (active)
same,growth inhibition,[12]; at 11.0 µM,95% (active)
same,growth inhibition,[12]; at 33.0 µM,97% (active)
same,growth inhibition,[12]; at 100.0 µM,98% (active)
same,growth inhibition,[13]; at 1.2 µM,33%
same,growth inhibition,[13]; at 3.7 µM,55%
same,growth inhibition,[13]; at 11.0 µM,92% (active)
same,growth inhibition,[13]; at 33.0 µM,97% (active)
same,growth inhibition,[13]; at 100.0 µM,98% (active)
same,growth inhibition,[14]; [16],63%
same,growth inhibition,[14]; [17],95% (active)
same,growth inhibition,[14]; at 50.0 µM,83.4% (active)
same,growth inhibition,[15]; at 1.2 µM,17%
same,growth inhibition,[15]; at 3.7 µM,20%
same,growth inhibition,[15]; at 11.0 µM,72% (active)
same,growth inhibition,[15]; at 33.0 µM,95% (active)
same,growth inhibition,[15]; at 100.0 µM,97% (active)
Cc1cccc2c1N=C(C(F)(F)F)CC2=O,growth inhibition,[1]; at 1.2 µM,4%
same,growth inhibition,[1]; at 3.7 µM,7%
same,growth inhibition,[1]; at 11.0 µM,10%
same,growth inhibition,[1]; at 33.0 µM,20%
same,growth inhibition,[1]; at 100.0 µM,46%
same,growth inhibition,[2]; at 1.2 µM,-2%
same,growth inhibition,[2]; at 3.7 µM,-1%
same,growth inhibition,[2]; at 11.0 µM,2%
same,growth inhibition,[2]; at 33.0 µM,1%
same,growth inhibition,[2]; at 100.0 µM,31%
same,growth inhibition,[3]; at 1.2 µM,2%
same,growth inhibition,[3]; at 3.7 µM,3%
same,growth inhibition,[3]; at 11.0 µM,10%
same,growth inhibition,[3]; at 33.0 µM,33%
same,growth inhibition,[3]; at 100.0 µM,48%
same,growth inhibition,[4]; at 1.2 µM,9%
same,growth inhibition,[4]; at 3.7 µM,15%
same,growth inhibition,[4]; [16],-120%
same,growth inhibition,[4]; at 11.0 µM,23%
same,growth inhibition,[4]; at 33.0 µM,24%
same,growth inhibition,[4]; [17],9%
same,growth inhibition,[4]; at 50.0 µM,43.7%
same,growth inhibition,[4]; at 100.0 µM,46%
same,growth inhibition,[5]; at 1.2 µM,2%
same,growth inhibition,[5]; at 3.7 µM,1%
same,growth inhibition,[5]; [16],-43%
same,growth inhibition,[5]; at 11.0 µM,-5%
same,growth inhibition,[5]; at 33.0 µM,9%
same,growth inhibition,[5]; [17],40%
same,growth inhibition,[5]; at 50.0 µM,35%
same,growth inhibition,[5]; at 100.0 µM,54%
same,growth inhibition,[6]; at 1.2 µM,3%
same,growth inhibition,[6]; at 3.7 µM,-5%
same,growth inhibition,[6]; at 11.0 µM,0%
same,growth inhibition,[6]; at 33.0 µM,7%
same,growth inhibition,[6]; at 100.0 µM,39%
same,growth inhibition,[7]; [16],-44%
same,growth inhibition,[7]; [17],65%
same,growth inhibition,[7]; at 50.0 µM,45%
same,growth inhibition,[8]; at 1.2 µM,-5%
same,growth inhibition,[8]; at 3.7 µM,-3%
same,growth inhibition,[8]; at 11.0 µM,3%
same,growth inhibition,[8]; at 33.0 µM,8%
same,growth inhibition,[8]; at 100.0 µM,43%
same,growth inhibition,[9]; [16],-49%
same,growth inhibition,[9]; [17],45%
same,growth inhibition,[9]; at 50.0 µM,49.6%
same,growth inhibition,[10]; at 1.2 µM,-2%
same,growth inhibition,[10]; at 3.7 µM,-2%
same,growth inhibition,[10]; [16],-61%
same,growth inhibition,[10]; at 11.0 µM,-1%
same,growth inhibition,[10]; at 33.0 µM,1%
same,growth inhibition,[10]; [17],33%
same,growth inhibition,[10]; at 50.0 µM,25%
same,growth inhibition,[10]; at 100.0 µM,37%
same,growth inhibition,[11]; at 1.2 µM,-2%
same,growth inhibition,[11]; at 3.7 µM,-2%
same,growth inhibition,[11]; at 11.0 µM,-1%
same,growth inhibition,[11]; at 33.0 µM,6%
same,growth inhibition,[11]; at 100.0 µM,40%
same,growth inhibition,[12]; at 1.2 µM,-1%
same,growth inhibition,[12]; at 3.7 µM,2%
same,growth inhibition,[12]; at 11.0 µM,1%
same,growth inhibition,[12]; at 33.0 µM,8%
same,growth inhibition,[12]; at 100.0 µM,38%
same,growth inhibition,[13]; at 1.2 µM,1%
same,growth inhibition,[13]; at 3.7 µM,-2%
same,growth inhibition,[13]; at 11.0 µM,0%
same,growth inhibition,[13]; at 33.0 µM,27%
same,growth inhibition,[13]; at 100.0 µM,48%
same,growth inhibition,[14]; [16],-100%
same,growth inhibition,[14]; [17],71% (active)
same,growth inhibition,[14]; at 50.0 µM,76.8% (active)
same,growth inhibition,[15]; at 1.2 µM,0%
same,growth inhibition,[15]; at 3.7 µM,1%
same,growth inhibition,[15]; at 11.0 µM,3%
same,growth inhibition,[15]; at 33.0 µM,9%
same,growth inhibition,[15]; at 100.0 µM,43%
